Source: PubChem BioAssay
A selection: hits, their analogues and other compounds. The true share with any hit is near 2.9%.
ADAM17 inh – ADAM17 inhibition, QFRET primary screen; P78536; recombinant ADAM17, EDANS/DABCYL FRET peptide cleavage; inhibition, % at 6.95 µM; 0.83% of 370,000 active; AID 720648;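 active means inhibition above the mean of compounds lying between control limits plus 3 SD, set per campaign, cut at about 8.5% in these data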
Target sequence (P78536 215-824 limits assumed): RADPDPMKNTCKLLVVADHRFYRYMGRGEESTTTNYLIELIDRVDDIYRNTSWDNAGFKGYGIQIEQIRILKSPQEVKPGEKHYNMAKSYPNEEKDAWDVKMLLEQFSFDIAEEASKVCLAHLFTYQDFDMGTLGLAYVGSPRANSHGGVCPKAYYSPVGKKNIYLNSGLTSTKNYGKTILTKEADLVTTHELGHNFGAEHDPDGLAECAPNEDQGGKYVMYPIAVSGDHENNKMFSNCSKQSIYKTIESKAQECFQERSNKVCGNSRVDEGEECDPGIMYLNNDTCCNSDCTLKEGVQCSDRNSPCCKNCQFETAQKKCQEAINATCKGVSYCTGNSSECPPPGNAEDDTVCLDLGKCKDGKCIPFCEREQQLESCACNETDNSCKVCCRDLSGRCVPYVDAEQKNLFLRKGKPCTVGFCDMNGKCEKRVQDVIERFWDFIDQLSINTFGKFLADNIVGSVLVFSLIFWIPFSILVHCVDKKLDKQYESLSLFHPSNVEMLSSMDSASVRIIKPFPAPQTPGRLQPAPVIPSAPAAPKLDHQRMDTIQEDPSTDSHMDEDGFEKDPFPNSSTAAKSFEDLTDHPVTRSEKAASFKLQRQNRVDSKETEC
KLK7 zymogen act – activators of human kallikrein-7 zymogen. P49862. activation, % at 7 µM. 0.9% of 370,000 active. purified proKLK7, EDANS-DABCYL substrate fluorescence; 100% is mature enzyme control, 0% vehicle. AID 652039;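 active means activation above the mean of all tested compounds plus 3 SD, computed per campaign excluding outliers beyond control limits, cut at about 13% in these data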
ADAM10 inh – inhibits human ADAM10; O14672; inhibition, % at 7 µM; AID 720582; recombinant ADAM10, EDANS/DABCYL FRET peptide cleavage, 3 h; 0.62% of 370,000 active;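 active means inhibition above a per-campaign cutoff equal to the mean of compounds falling between control-based bounds plus 3 SD, cut at about 20% in these data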
PLCb3 inh – blocks human PLC-beta3 enzyme activity; Q01970; Purified PLC-beta3, fluorogenic substrate, fluorescence; inhibition, % at 12.2 µM; 0.18% of 370,000 active; AID 720704; in the data active means inhibition above about 11%
PLC-gamma1 inh – PLC-gamma1 (human) inhibition, primary screen; P19174; purified PLC-gamma1, fluorogenic substrate, fluorescence; inhibition, % at 12.2 µM; 0.84% of 370,000 active; in the data active means inhibition above about 9.5%
ADAM10 confirm – human ADAM10 inhibition, confirmation; shares compounds with ADAM10 inh; ADAM10 QFRET peptide cleavage, EDANS fluorescence; inhibition, % at 6.95 µM; 1% of 2,100 active;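 active means inhibition above about 20% chosen separately for each screening run, limit read from the data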
ADAM17 ctr – ADAM17 inhibition, counter-screen for ADAM10 exosite hits; shares compounds with ADAM10 inh; inhibition, % at 6.95 µM; 0.5% of 2,100 active; ADAM17 QFRET peptide cleavage, EDANS fluorescence;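 active means mean triplicate inhibition above the solvent-only control wells' mean plus 3 SD, cut at about 12% in these data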
Numbers stand for hits; n = inactive; x = no result given.

SMILES	ADAM17 inh	KLK7 zymogen act	ADAM10 inh	PLCb3 inh	PLC-gamma1 inh	ADAM10 confirm	ADAM17 ctr
O=C(c1cc(-c2ccccc2)n[nH]1)N1CCc2c([nH]c3ccccc23)C1c1ccccn1 (stereo not given)	n	n	27	n	n	n	n
Cc1cc(C)c2c(=O)[nH]n(C3CCCCCC3)c2n1	n	n	n	n	n	x	x
CCOC(=O)c1c(N)sc(C(O)(C(F)(F)F)C(F)(F)F)c1-c1ccc(F)cc1	11	n	24	n	n	n	n
Cc1sc2ncnc(N3CCC(C(=O)NNC(=O)COc4ccccc4Cl)CC3)c2c1C	n	n	26	n	n	n	n
O=[N+]([O-])c1c(Nc2ccccc2O)cc(N2CCOCC2)c2nonc12	n	n	n	n	n	x	x
CCN(c1ccc(NC(=O)COC(=O)CCc2cc(OC)c(OC)c(OC)c2)cc1)C(C)C	n	n	21	n	n	n	n
CNC(=O)COC(=O)/C=C/c1nc2ccccc2s1	n	n	n	n	n	x	x
CC(=O)N1c2ccc(S(=O)(=O)NCC3CCC(C(=O)NCc4ccc(C)cc4)CC3)cc2CC1C (stereo not given)	n	n	74	n	n	n	n
Cn1c(=O)c2c(nc(SCC(=O)N3CCOCC3)n2C)n(C)c1=O	n	n	n	n	n	x	x
CCOC(=O)C1=C(CSCc2ccccc2)NC(=O)NC1c1cc(C)ccc1C (stereo not given)	n	n	n	n	n	x	x
Cc1nn(CCCC(=O)Nc2cc(Oc3ccc(F)cc3)cc([N+](=O)[O-])c2)c(C)c1[N+](=O)[O-]	n	n	26	n	n	n	n
CCCCCCc1ccc(OC(=O)c2ccncc2)cc1	n	n	n	n	n	x	x
Cc1ccc(-c2noc(CN(C(=O)C(c3ccccc3)c3ccccc3)C(C)C)n2)cc1	n	n	20	n	n	n	n
Cc1ccc(C(c2cc(Br)ccc2O)N2CCSCC2)cc1 (stereo not given)	n	n	25	n	n	n	n
COc1ccccc1NS(=O)(=O)c1ccc(S(=O)(=O)N2CCOCC2)cc1	n	n	n	n	n	x	x
O=C(N/N=C/c1cn(-c2cccs2)nc1-c1ccccc1)c1ccccc1Cl	n	n	20	n	n	n	n
C[C@H](NC(=O)c1nc[nH]c1C(=O)NCC(=O)OCc1ccccc1)C(=O)OC(C)(C)C	n	n	n	n	n	x	x
CCC(C(=O)O)n1nnc(-c2ccc(-c3ccc(OC)cc3)cc2)n1 (stereo not given)	n	n	n	n	n	x	x
COc1ccc(N2C(=O)N3[C@H](c4ccc(Br)cc4)[C@@H]4C(=O)N(C(C)(C)C)C(=O)[C@@H]4[C@]3(Cc3ccccc3)C2=O)cc1	n	n	24	n	n	n	n
C=CCNC(=O)CN1CCC(c2nc3ccccc3[nH]2)CC1	n	n	n	n	n	x	x
CCCc1ccc(Oc2cn[nH]c2-c2ccc(O)cc2O)cc1	n	n	22	n	n	n	n
Cc1c(C)c2ccc(OCC(=O)N3CCC[C@@H]3C(=O)O)c(C)c2oc1=O	n	n	n	n	n	x	x
COc1ccc(Br)c(OC)c1C(=O)NC(=O)Nc1c(F)cccc1F	n	n	n	n	n	x	x
COc1ccc(C(C)(O)c2nc(-c3cccc(F)c3)cs2)cc1 (stereo not given)	n	n	22	n	n	n	n
COc1ccc([C@@]2(C(C)C)ON(c3ccccc3C(F)(F)F)C2=O)cc1	n	n	n	n	n	x	x
SMILES	ADAM17 inh	KLK7 zymogen act	ADAM10 inh	PLCb3 inh	PLC-gamma1 inh	ADAM10 confirm	ADAM17 ctr
CSc1ccc(CN(C)C(=O)c2ccc(S(=O)(=O)Nc3c(C)n(C)n(-c4ccccc4)c3=O)cc2)cc1	n	n	n	n	n	x	x
O=C(O)c1c2c(nc3ccccc13)/C(=C/c1ccc(OC(F)F)cc1)CCC2	n	n	n	n	n	x	x
COc1ccccc1OCC(=O)Nc1oc(-c2ccccc2)c(-c2ccccc2)c1C#N	n	n	n	n	n	x	x
Cn1c(=O)c(-c2ccccc2)c(O)c2ccccc21	n	n	n	n	n	x	x
Cc1sc2ncnc(N3CCC(C(=O)NNC(=O)COc4ccc(Cl)cc4)CC3)c2c1C	n	n	21	n	n	n	n
Cc1cc(SCC(=O)N/N=C/c2ccc(O)c(O)c2)c(C)cc1Br	n	n	29	n	n	n	n
O=C1CC(N2CCN(Cc3ccccc3)CC2)C(=O)N1c1ccc2c(c1)OCCO2 (stereo not given)	n	n	n	n	n	x	x
Cc1ccc(NC(=O)Cn2c(=O)oc3ccccc32)cc1Cl	n	n	n	n	n	x	x
Cc1c(O)ccc2c(CN(C)Cc3ccccc3)cc(=O)oc12	n	n	n	n	n	x	x
COC1=CC(=O)C(C2CC(=O)c3c(O)cc(O)cc3O2)=CC1=O (stereo not given)	n	n	n	n	n	x	x
O=c1c(N2CCOCC2)coc2ccccc12	n	n	n	n	n	x	x
CCCn1nnc(NC(=O)Cc2ccccc2)n1	n	n	n	n	n	x	x
CC1CCCCN1C(=O)N[C@@H](Cc1ccccc1)C(=O)O (stereo not given in full)	n	n	n	n	n	x	x
CSc1ccc(CN(C)C(=O)c2ccc(S(=O)(=O)Nc3ccccc3)cc2)cc1	n	n	21	n	n	n	n
Cc1cc(C)c(O)c(-c2cc(C(=O)Nc3ccc(S(=O)(=O)N4CCOCC4)cc3)[nH]n2)c1	n	n	21	n	n	n	n
O=C(Nc1ccc([N+](=O)[O-])cc1)c1ccccc1F	n	n	n	n	n	x	x
O=C1[C@H]2[C@@H](c3ccc(F)cc3)N3C(=O)N(c4ccccc4)C(=O)[C@@]3(Cc3ccccc3)[C@H]2C(=O)N1C1CCCCC1	n	n	24	n	n	n	n
COC(=O)C1=C(C)N(CCCC(=O)O)C(=O)NC1c1ccccc1OS(=O)(=O)c1ccccc1[N+](=O)[O-] (stereo not given)	n	n	n	n	n	x	x
CC(C)C[C@H](NC(=O)c1nc[nH]c1C(=O)NC(c1ccccc1)c1ccccc1)C(=O)OCc1ccccc1	n	n	23.2	n	n	n	n
Cc1ccc(C(=O)Nc2ccccc2Oc2ccccc2)cc1[N+](=O)[O-]	n	n	22	n	n	n	n
